Bioassay records from PubChem.
The full list was thinned out, with hits kept by preference.
LMNA splice mod: LMNA splicing modulation. Potency, µM (titrated, usually from 46.1 µM), inactives show at the top dose ratio change, negative = inhibition, most hits filed as inhibitors. hit rate 0.01% among 200,000. AID 1487. HeLa LMNA splicing GFP/RFP minigene ratio, 48 h; active = well fitted inhibition curve with a large enough effect in the signal ratio, with a control signal flat, not every such curve was filed as active; inconclusive = small, poorly fitted or top-dose-only effect, or effect the other way, or a change in a side signal; the % refers to the signal ratio; also: potency is read from the fitted curve at half-maximal effect
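S3 HeLa cells stably expressing lamin A-EGFP splicing minigene plus DsRed2, 600 cells/well, 48 h compound exposure at 37C. Laser-scanning cytometry; analysed as GFP (500-530 nm)/RFP (575-640 nm) total intensity ratio; 0.5% DMSO vehicle.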
IMPase cell inh: membrane-permeable compound that blocks inositol monophosphatase. CHO-M1 cells, IP1 accumulation, HTRF TR-FRET ratio. P97697. AID 901. inhibition (IP1 accumulation), % at 46.1 µM. 120,000 tested, under 10 active; active = well fitted curve in the direction sought with a large enough effect in the signal ratio, not every such curve was filed as active; inconclusive = small, poorly fitted or top-dose-only effect, or a change in a side signal; inactive = no such curve, though single readings can be large or run the other way; the % refers to the signal ratio;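 also: cells stimulated with carbachol in lithium chloride buffer; plate controls were DMSO basal wells for no effect and reference inhibitor wells for full effect; higher means more IMPase inhibition seen as more IP1 and lower FRET ratio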
Target sequence (P97697 whole entry, looked up): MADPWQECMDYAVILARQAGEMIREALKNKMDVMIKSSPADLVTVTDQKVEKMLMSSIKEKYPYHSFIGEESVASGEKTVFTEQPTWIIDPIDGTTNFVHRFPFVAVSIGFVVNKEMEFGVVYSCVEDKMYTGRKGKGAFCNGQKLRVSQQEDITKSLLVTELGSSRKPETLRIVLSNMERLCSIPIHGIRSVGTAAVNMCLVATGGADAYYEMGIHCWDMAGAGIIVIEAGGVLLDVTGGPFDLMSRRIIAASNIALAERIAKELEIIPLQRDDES
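Cellular IMPase inhibition is scored as a rise in cytosolic IP1, detected by competitive TR-FRET between d2-labelled IP1 and a europium anti-IP1 antibody. M1-expressing CHO cells were stimulated with carbachol for 30 min at 37C, with lithium (50 mM LiCl) present in the buffer.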
PNC assembly inh: perinucleolar compartment assembly inhibition; hit rate 3.1% among 140,000; PC3M PTB-GFP, PNC prevalence imaging, 16 h; stronger effect = lower value; activity change (PNC), negative = inhibition, % at 10 µM;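 active = readout at or below -70, meaning at least 70% loss of cells showing the perinucleolar compartment, a nuclear body marking cancer cells; inconclusive = readout between -30 and a set limit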;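 also: plate controls were DMSO wells for no effect and camptothecin positive control wells for full effect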
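Read-out is percentage of cells bearing a perinucleolar compartment, from automated 20x imaging of fixed, Hoechst-stained PC3M PTB-GFP cells. Cells were seeded 4 h, then exposed 16 h to compound (23 nl of library stock) in duplicate plates.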
Numbers without * were called inactive; ? = inconclusive; nt = no result given; [ ] = remark or other dose. Unless noted, % is scaled to controls: 0 for no effect and ±100 for the full control effect.

SMILES | LMNA splice mod | IMPase cell inh | PNC assembly inh
Cc1cc(/C=N/N2CCN(C)CC2)c(C)n1-c1ccccc1F | -2.1%[46 µM] | nt | nt
COc1cn(CC(=O)Nc2cc(C)cc(C)c2)c(CN2CCCCC2)cc1=O | 6.2%[46 µM] | nt | nt
CCN(c1ccccc1)S(=O)(=O)c1ccc(OC)c(NC(=O)CN(C)C)c1 | -11.7%[46 µM] | nt | nt
O=C(NCCC1=CCCCC1)c1ccc2c(c1)ncn2-c1ccc(F)c(F)c1 | -10.8%[46 µM] | nt | nt
COCC(C)NC(=O)c1cc(-c2ccc(OC)c(OC)c2)on1 (stereo not given) | -8.6% | 4.0[1.84 µM] | -83.1*
O=[N+]([O-])c1ccccc1-c1ccc(/C=N/n2cnnc2)o1 | ? | -2.9 | 46.8
CCS(=O)(=O)N1CCN(S(=O)(=O)c2ccccc2)CC1 | 5.9% | 4.0 | 2.3
ClCc1csc(-c2ccc(Cl)cc2)n1 | 8.3% | nt | -113.4*
CC(c1ccccc1)N1CNc2c(c(=O)n(C)c(=O)n2C)C1 (stereo not given) | -0.1% | 3.7 | ?
COC(C(=O)Nc1ccccc1F)c1ccccc1 (stereo not given) | 7.7% | -3.6 | 0.4
COc1ccccc1/C=C/CN1CCN(c2ccccc2)CC1 | -7.9% | 6.9 | -111.1*
O=C(OCCN1CCOCC1)c1ccc(OCCN2CCOCC2)cc1 | 1.7% | -3.8 | -84.6*
COc1ccc2ccccc2c1/C=N/O | 4.3% | 3.3 | -108.2*
O=C(NC(=S)Nc1ccc(CN2CCOCC2)cc1)c1cccc([N+](=O)[O-])c1 | ? | nt | -100.0*
CCOc1ccc(C(=O)NC2CCN(C(=O)N3CCCC3)CC2)cc1 | -1.9% | 5.5 | 56.1
COc1ccc(NC(=O)CN2CCN(c3ccccc3Cl)CC2)cc1 | -11.8% | 1.9 | -100.0*
CCc1nc2ccc(F)cc2c(C(=O)NC2CCCCC2C)c1C (stereo not given) | -1.3% | 0.8 | ?
Cc1cccc(C(=O)Nc2nnc(S(=O)(=O)N3c4ccccc4CC3C)s2)c1 (stereo not given) | 7.5%[46 µM] | nt | nt
COc1cccc(NC(c2nnc(-c3ccccc3)o2)c2ccc(F)cc2Cl)c1 (stereo not given) | nt | -3.1 | nt
O=C(NCc1ccco1)c1csc(Nc2ccccc2Cl)n1 | ? | -5.0 | -117.3*
O=C1C=C(NCCN2CCOCC2)C(=O)c2cnccc21 | ? | nt | -82.3*
CC1=CC(=O)C=CC1(C)C(Cl)Cl (stereo not given) | 10.7% | 0.9 | 91.0
CN(C)[C@H]1C(=O)C(C(=O)NCN2CCCC2)=C(O)[C@]2(O)C(=O)C3=C(O)c4c(O)cccc4[C@@](C)(O)[C@H]3C[C@@H]12 | ? | 6.5[20.6 µM] | nt
Cc1cc(N2CCN(S(=O)(=O)c3ccc(Br)cc3)CC2)n2ncnc2n1 | -14.1%[46 µM] | nt | nt
Cn1nc(OCC(N)=O)ccc1=O | 3.5% | -6.6 | -100.0*
SMILES | LMNA splice mod | IMPase cell inh | PNC assembly inh
COc1cc(NS(=O)(=O)c2cccc3nsnc23)cc(OC)c1 | -9.8% | 5.9 | -82.0*
O=C(Nc1cc(Cl)ccc1Cl)c1ccc2c(c1)N(Cc1cccc(Cl)c1)C(=O)c1ccccc1S2=O (stereo not given) | -0.5%[46 µM] | nt | nt
CCOc1ccc(C2CC(c3ccccc3C)n3nc(N)nc3N2)cc1 (stereo not given) | -6.3% | ? | -10.3
CCOC(=O)c1c(NC(=O)CN2C(=O)CN(C)C2=O)sc(C)c1C | 13.7%[9.22 µM] | nt | nt
Cc1cccc(Cn2ccn(Cc3ccc(Cl)cc3)c(=O)c2=O)c1 | 18.2%[46 µM] | nt | nt
Cc1cc2cc(OCC(=O)O)ccc2n1C | -6.4% | ? | -112.6*
CCOC(=O)c1c(C)c(C(=O)NC(C)COC)c(C)n1C (stereo not given) | -10.4% | -5.2 | ?
Cc1nn(-c2ccccc2)c(N2CCCC2)c1/C=N/NC(=O)c1cc(-c2cccnc2)nc2ccccc12 | ? | 10.8 | -17.8
C[C@@](N)(C(=O)O)c1ccc(C(=O)O)cc1 | nt | -4.0 | nt
Cc1cn2c(nc1=O)OC1C(O)C(COC(=O)c3ccccc3)OC12 (stereo not given) | -0.4% | -4.2 | -22.2
COC(=O)C1CCN(c2nc3ccccc3nc2C(C#N)C(=O)NCCc2ccccc2)CC1 (stereo not given) | -4.5% | -2.6 | 9.2
Cc1cc(S(=O)(=O)Nc2cccc(Cl)c2)c(C)s1 | 18.4%[9.22 µM] | nt | nt
N#Cc1c(NC(=O)CSc2nc(N)cc(=O)[nH]2)sc2c1CCCCCC2 | ? | 1.1 | -27.2
COCCNC(=O)c1ccccc1NC(=O)c1nsc2ccccc12 | 2.7%[46 µM] | nt | nt
CC1=CC(C)(C(Cl)Cl)C(C)=CC1=O (stereo not given) | -2.8% | -3.8 | -100.0*
Cc1cccc(OCCn2c(-c3ccc(Cl)cc3)nc3ccccc3c2=O)c1C | nt | 3.7 | nt
NC(=O)COc1ccc(=O)n(-c2ccccc2)n1 | 2.7% | 8.1 | 1.1
